The text below walks through data of PubChem BioAssay (Tox21).

Assay [1] is described as follows: A CellTox Green Cytotoxicity Assay to monitor cytotoxicity in HEK293 cells - 40 hour (AID 1224871). Note: nearly all actives have a fitted effect of over 45% in size. Note: potency is the fitted concentration of half-maximal effect. In outline: (§1)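 Read-out: fluorescence of a cell-impermeant cyanine dye staining DNA of dead cells, proportional to cytotoxicity. HEK293, 600 cells/well with reagent, compound (23 nL DMSO) added after 5 h; reads at 0, 8, 16, 24, 32, 40 h.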
A short description of assay [2]: qHTS RealTime-Glo MT Cell Viability Assay in HEK293 cells - 16 hour (AID 1224872). Note: nearly all actives have a fitted effect of over 50% in size. Note: potency is the fitted concentration of half-maximal effect. In outline:
(§2)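 Assay medium contained NanoLuc luciferase plus cell-permeant prosubstrate, added with HEK293 cells at 600 cells/well. After 5 h at 37 C/5% CO2 compounds were added; plates stayed at 37 C for 40 h with serial luminescence reads.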

Assay [3] in a line: qHTS RealTime-Glo MT Cell Viability Assay in HepG2 cells - 8 hour (AID 1224873). Note: nearly all actives have a fitted effect of over 55% in size. Note: potency is the fitted concentration of half-maximal effect. In outline:
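Real-time viability: cells seeded at 600 per well together with NanoLuc and cell-permeant prosubstrate, compounds added after 5 h incubation. Luminescence tracked at 0, 8, 16, 24, 32 and 40 h of exposure.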
In general terms: qHTS replaces the single test concentration by a dilution series.

A short description of assay [4]: qHTS RealTime-Glo MT Cell Viability Assay in HEK293 cells - 40 hour (AID 1224874). Note: nearly all actives have a fitted effect of over 50% in size. Note: potency is the fitted concentration of half-maximal effect. The note with it: RealTime-Glo luminescence; max response: stronger effect = lower value. In outline:
(§3)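 Luminescence readout at each listed time point; HEK293, 600 cells/well, RealTime-Glo MT reagent added with cells; compounds pinned (23 nL in DMSO) after 5 h at 37 C; continuous culture at 37 C.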

The nature of assay [5]: A CellTox Green Cytotoxicity Assay to monitor cytotoxicity in HEK293 cells - 24 hour (AID 1224875). Note: nearly all actives have a fitted effect of over 45% in size. Note: potency is the fitted concentration of half-maximal effect. In outline: as §1
Assay [6] can be described thus: qHTS RealTime-Glo MT Cell Viability Assay in HepG2 cells - 32 hour (AID 1224877). Note: nearly all actives have a fitted effect of over 55% in size. Note: potency is the fitted concentration of half-maximal effect. In outline: (§4)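 qHTS, HepG2, 600 cells/well, RealTime-Glo (NanoLuc + prosubstrate) added with cells; 5 h preincubation; DMSO compound addition; 37 C; luminescence at 0/8/16/24/32/40 h.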
Assay [7] can be described thus: A CellTox Green Cytotoxicity Assay to monitor cytotoxicity in HepG2 cells - 24 hour (AID 1224878). Note: nearly all actives have a fitted effect of over 45% in size. Note: potency is the fitted concentration of half-maximal effect. In outline:
(§5)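 HepG2, 600 cells/well premixed w/ CellTox Green; 5 h settle, 37 C/5% CO2; pintool cpd add (DMSO); 37 C, 40 h; fluorescence read at 0, 8, 16, 24, 32, 40 h.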

Assay [8] in a line: A CellTox Green Cytotoxicity Assay to monitor cytotoxicity in HepG2 cells - 40 hour (AID 1224879). Note: nearly all actives have a fitted effect of over 40% in size. Note: potency is the fitted concentration of half-maximal effect. In outline: as §5
Assay [9] can be described thus: A CellTox Green Cytotoxicity Assay to monitor cytotoxicity in HEK293 cells - 32 hour (AID 1224881). Note: nearly all actives have a fitted effect of over 40% in size. Note: potency is the fitted concentration of half-maximal effect. In outline: as §1
A short description of assay [10]: A CellTox Green Cytotoxicity Assay to monitor cytotoxicity in HepG2 cells - 0 hour (AID 1224882). Note: nearly all actives have a fitted effect of over 35% in size. In outline: as §5
Assay [11] can be described thus: A CellTox Green Cytotoxicity Assay to monitor cytotoxicity in HepG2 cells - 32 hour (AID 1224883). Note: nearly all actives have a fitted effect of over 50% in size. Note: potency is the fitted concentration of half-maximal effect. In outline:
as §5

Assay [12] is described as follows: A CellTox Green Cytotoxicity Assay to monitor cytotoxicity in HEK293 cells - 8 hour (AID 1224884). Note: nearly all actives have a fitted effect of over 35% in size. Note: potency is the fitted concentration of half-maximal effect. In outline:
as §1

Assay [13] in a line: qHTS RealTime-Glo MT Cell Viability Assay in HepG2 cells - 16 hour (AID 1224885). Note: nearly all actives have a fitted effect of over 50% in size. Note: potency is the fitted concentration of half-maximal effect. In outline:
as §4

Assay [14] is described as follows: qHTS RealTime-Glo MT Cell Viability Assay in HEK293 cells - 24 hour (AID 1224886). Note: nearly all actives have a fitted effect of over 50% in size. Note: potency is the fitted concentration of half-maximal effect. In outline:
as §2

The nature of assay [15]: qHTS RealTime-Glo MT Cell Viability Assay in HEK293 cells - 8 hour (AID 1224887). Note: nearly all actives have a fitted effect of over 50% in size. Note: potency is the fitted concentration of half-maximal effect. In outline:
as §3

Assay [16] can be described thus: A CellTox Green Cytotoxicity Assay to monitor cytotoxicity in HEK293 cells - 16 hour (AID 1224888). Note: nearly all actives have a fitted effect of over 35% in size. Note: potency is the fitted concentration of half-maximal effect. In outline: as §1
Assay [17] in a line: qHTS RealTime-Glo MT Cell Viability Assay in HepG2 cells - 0 hour (AID 1224889). Note: nearly all actives have a fitted effect of over 50% in size. Note: potency is the fitted concentration of half-maximal effect. In outline:
as §4

The nature of assay [18]: A CellTox Green Cytotoxicity Assay to monitor cytotoxicity in HepG2 cells - 8 hour (AID 1224890). Note: nearly all actives have a fitted effect of over 45% in size. Note: potency is the fitted concentration of half-maximal effect. In outline: as §5
The nature of assay [19]: qHTS RealTime-Glo MT Cell Viability Assay in HEK293 cells - 0 hour (AID 1224880). In outline:
as §3

Assay [20] in a line: A CellTox Green Cytotoxicity Assay to monitor cytotoxicity in HepG2 cells - 16 hour (AID 1224876). Note: nearly all actives have a fitted effect of over 45% in size. Note: potency is the fitted concentration of half-maximal effect. In outline: as §5

“And” between values parts separate entries of the source, which are not always exact repeats. Equal entries are not always repeated. Records with an inconclusive call do not appear. The source holds several records for some structures; these can differ, active in one and inactive in another. The source made the active and inactive calls. Calls come from the whole dose curve; as a rule, active = well fitted curve in the direction sought with a large enough effect in the repeat runs; inconclusive = weak or mixed curves; inactive = no such curve, though single readings can be large; an effect the other way counts as inactive or inconclusive.
% is set by controls: 0 for no effect and ±100 for the full control effect.

Regarding `CC(C)CCCCCOC(=O)c1ccccc1C(=O)OCCCCCC(C)C`, the Potency result in assay [1], in [2], in assay [3], in [5], in assay [6] and in assay [7] was “inactive” in each case. Further, the Potency entry in assay [8], in assay [9], in [10], in [11], in assay [12] and in assay [13] was “inactive” each time. For the same compound, the Potency entry in assay [14], in [15], in [16], in assay [17] and in assay [18] was “inactive” throughout. The max response in assay [4] was -3.2% (inactive).

`N#CCCSCCC#N`: the Potency entry in assay [1], in assay [2], in assay [3], in [5], in assay [6] and in assay [7] was “inactive” throughout. For the same compound, the Potency entry in [8], in [19], in [9], in [10], in assay [11] and in assay [13] was “inactive” throughout. In addition, the Potency result in assay [14], in assay [15], in assay [16], in [17] and in assay [18] was “inactive” in each case. For the same compound, in [4], the max response is 8.18% (inactive).

Turning to `CC(=O)/C=C/c1ccc2c(c1)OCO2`, the Potency result in [1], in assay [2], in assay [3], in [5], in assay [6] and in assay [19] was “inactive” in each case. Moreover, the Potency result in [10], in assay [12], in assay [13], in assay [14], in assay [16] and in assay [17] was “inactive” throughout. For the same compound, the Potency entry in assay [18] was “inactive”. Also, the max response in [4] was -11.6% (inactive). Also, in assay [8], the Potency was 49.2 µM (active).

`CN(C)[C@@H]1C(=O)C(C(N)=O)=C(O)[C@@]2(O)C(=O)C3=C(O)c4c(O)ccc(Cl)c4[C@@](C)(O)[C@H]3C[C@@H]12`: the Potency result in assay [1], in assay [2], in assay [3], in assay [5], in assay [20] and in assay [6] was “inactive” throughout. The Potency result in assay [7], in assay [8], in [19], in assay [9], in assay [10] and in [11] was “inactive” throughout. The Potency entry in [12], in assay [13], in [15], in assay [16], in assay [17] and in assay [18] was “inactive” each time.

`CCOC(=O)CC(=O)CCl`: the Potency in assay [1] was 54.9 µM (active); in assay [2], 38.9 µM (active); in [4], 43.6 µM (active); in [14], 43.6 µM (active). Besides, the Potency entry in assay [3], in assay [20], in [6], in assay [7], in [8] and in [19] was “inactive” in each case. Also, the Potency entry in assay [10], in [11], in assay [13], in assay [16], in [17] and in assay [18] was “inactive” each time.

Take `CN(CCCC(=O)c1cccnc1)N=O`: the Potency result in [1], in assay [2], in assay [3], in assay [5], in [6] and in [7] was “inactive” each time. In addition, the Potency result in assay [8], in [19], in assay [9], in assay [10], in [11] and in [12] was “inactive” throughout. Further, the Potency result in assay [13], in assay [14], in assay [15], in assay [16], in assay [17] and in [18] was “inactive” throughout. Besides, in assay [4], the max response is 13.5% (inactive).

`CCSC(C)CC1CC(=O)C(/C(CC)=N/OC/C=C/Cl)=C(O)C1` (configuration not stated): the Potency result in [1], in assay [2], in [3], in [5], in assay [6] and in assay [7] was “inactive” throughout. For the same compound, the Potency result in assay [8], in assay [19], in [9], in assay [10], in [11] and in [13] was “inactive” in each case. Further, the Potency result in [14], in assay [15], in assay [16], in [17] and in assay [18] was “inactive” in each case. Also, the max response in [4] was 0.0447% (inactive).

Take `C[C@@H]1CC[C@@]2(OC1)O[C@H]1[C@@H](O)[C@H]3[C@@H]4CC[C@H]5C[C@@H](O[C@@H]6O[C@H](CO)[C@H](O[C@@H]7O[C@H](CO)[C@@H](O)[C@H](O[C@@H]8OC[C@@H](O)[C@H](O)[C@H]8O)[C@H]7O[C@@H]7O[C@H](CO)[C@@H](O)[C@H](O[C@@H]8O[C@H](CO)[C@@H](O)[C@H](O)[C@H]8O)[C@H]7O)[C@H](O)[C@H]6O)[C@H](O)C[C@]5(C)[C@H]4CC[C@]3(C)[C@H]1[C@@H]2C`: the Potency in assay [1] was 3.68 µM (active); in assay [2], 9.25 µM (active); in assay [3], 16.4 µM (active); in assay [4], 11.6 µM (active); in assay [5], 1.31 µM (active); in assay [20] it was 13.1 µM (active). For the same compound, the Potency in assay [6] is 23.2 µM (active); in [7], 11.6 µM (active); in assay [8] it was 11.6 µM (active); in assay [11], 11.6 µM (active); in assay [12], 4.63 µM (active); in assay [13], 18.4 µM (active). Further, the Potency in assay [14] was 11.6 µM (active); in assay [15], 6.55 µM (active); in [16], 4.63 µM (active); in assay [17], 23.2 µM (active); in assay [18], 13.1 µM (active). In addition, the Potency entry in [10] was “inactive”.

In the case of `CC(=O)[O-].[Tl+]`, the Potency entry in assay [1], in assay [2], in assay [3], in assay [5], in assay [20] and in [6] was “inactive” throughout. Moreover, the Potency entry in [7], in [8], in assay [10], in assay [11], in assay [12] and in assay [13] was “inactive” each time. Further, the Potency entry in [15], in assay [16], in assay [17] and in assay [18] was “inactive” throughout. In [4], the Potency is 27.7 µM (active).

On to `Oc1ccccc1Br`, for which the Potency entry in assay [1], in assay [2], in [3], in [5], in assay [6] and in assay [7] was “inactive” throughout. Moreover, the Potency entry in assay [8], in assay [19], in assay [10], in assay [12], in [13] and in assay [14] was “inactive” each time. Moreover, the Potency entry in assay [16], in [17] and in assay [18] was “inactive” in each case. Further, in assay [4], the max response is 3.02% (inactive).

For `Clc1ccc(C(c2ccc(Cl)cc2)C(Cl)(Cl)Cl)cc1`, the Potency was 55.3 µM (active) and inactive in assay [1]; 39.2 µM (active) in assay [2]; 39.2 µM (active) in [4]; “inactive and 54.9 µM (active)” in assay [8]; 55.3 µM (active) and inactive in [9]; 39.2 µM (active) and 43.6 µM (active) in [14]. Further, the Potency result in assay [3], in assay [20], in assay [6], in [7], in assay [19] and in [10] was “inactive” each time. In addition, the Potency entry in assay [11], in assay [12], in assay [13], in assay [16], in assay [17] and in assay [18] was “inactive” throughout.

For `COC12CC[C@@]3(C[C@@H]1C(C)(O)C(C)(C)C)[C@H]1Cc4ccc(O)c5c4[C@@]3(CCN1CC1CC1)[C@H]2O5` (some centres not stated), the Potency is 24.4 µM (active) in [1]; 24.4 µM (active) in assay [2]; 43.4 µM (active) in assay [3]; 24.4 µM (active) in assay [4]; 38.6 µM (active) in [5]; 43.4 µM (active) in assay [20]. Besides, the Potency in assay [6] is 48.6 µM (active); in assay [8] it was 24.4 µM (active); in [9] it was 38.6 µM (active); in assay [11], 38.6 µM (active); in assay [12], 24.4 µM (active); in assay [13] it was 43.4 µM (active). Further, the Potency in assay [14] was 34.4 µM (active); in assay [15] it was 38.6 µM (active); in assay [16], 21.7 µM (active); in [18] it was 43.4 µM (active). Moreover, the Potency entry in assay [19], in assay [10] and in assay [17] was “inactive” in each case.

Take `Cc1cccc(OP(=O)(Oc2cccc(C)c2)Oc2cccc(C)c2)c1`: the Potency result in [1], in [2], in [3], in assay [5], in [6] and in [7] was “inactive” each time. The Potency entry in assay [8], in assay [19], in assay [9], in [12], in assay [13] and in assay [14] was “inactive” in each case. Also, the Potency result in assay [15], in assay [16], in assay [17] and in assay [18] was “inactive” throughout. Besides, the max response in [4] was 5.97% (inactive).
